TDP1 cell CPT – DT40-hTDP1 cell growth loss with CPT; chicken DT40 Tdp1-/-;hTDP1 cells + 20 nM CPT, ATP luminescence, 48 h; AID 686979; 420,000 compounds, 12% hits; Potency, µM (top dose mostly 46.2 µM), most hits filed as inhibitors; note: nearly all actives have a fitted effect of over 55% in size
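Chicken DT40 Tdp1-/- cells complemented with human TDP1, 400 cells/well, exposed to compounds plus 20 nM camptothecin for at least 48 h at 37 C; viability read as ATP content by CellTiter-Glo luminescence.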
TDP1 cell noCPT – qHTS for Inhibitors of human tyrosyl-DNA phosphodiesterase 1 (TDP1): qHTS in cells in absence of CPT | DT40 Tdp1-/- hTDP1 cells, no CPT, ATP luminescence, 48 h | Potency, µM (top dose mostly 46.2 µM), actives largely listed as inhibitors | 420,000 compounds, 15% hits | AID 686978, 2013; note: nearly all actives have a fitted effect of over 55% in size
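Growth of hTDP1-complemented DT40 Tdp1-knockout cells is measured by ATP luminescence after at least 48 hr compound exposure at 37 °C, with DMSO substituting for the 20 nM CPT used in the parallel screen.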
HT1080 IDH1KD tx – kills HT-1080 cells with IDH1 knockdown. 360,000 compounds, 2% hits. HT-1080 IDH1 knockdown viability, ATP luminescence, 48 h. Potency, µM (titrated, usually from 46.1 µM), usual class: cytotoxic
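Assay cells: HT-1080 with IDH1 knockdown, 750 per well, RPMI/5% FBS. Exposure: 48 h at 37 °C following 2 h pre-incubation. Read: CellTiter-Glo luminescence; fitted concentration-response, curve class assigned.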
HT1080-NT tox – kills 2HG-producing HT-1080-NT fibrosarcoma cells; HT-1080-NT fibrosarcoma viability, CellTiter-Glo ATP luminescence, 48 h; Potency, µM (series often up to 46.1 µM), hits mostly cytotoxic; 360,000 compounds, 1.6% hits; AID 686970;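 note: NT is the 2HG producing partner of a matched IDH1 knockdown line; nearly all actives have a fitted effect of over 55% in size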
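Fibrosarcoma NT cells, 750 per well in 5% FBS RPMI, were exposed to compound for 48 hours. Viability: CellTiter-Glo luminescence.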
IL1B secr inh – inflammasome signaling inhibition, IL-1 beta readout | THP-1 LPS/ATP IL-1B secretion, AlphaLISA, 16 h; active compounds read low | activity change, % at 57.5 µM | 360,000 compounds, 4.7% hits | AID 743279; in the data active = activity change below about -50%; inconclusive = mostly about -30% to -49%
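Secreted IL-1B measured by AlphaLISA bead assay after 16 h compound exposure of THP-1 cells; compounds (final up to 57.5 uM) added 1 h before LPS (250 ng/mL) and ATP (1.25 mM) stimulation; lower signal means less secretion.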
Numbers stand for hits; . = inactive; ? = inconclusive; / = no result given. Compounds with a hit are over-represented: about 19% of the library has one in this group of screens. Unless noted, calls come from the whole dose curve; as a rule, active = well fitted curve in the direction sought with a large enough effect; inconclusive = small, poorly fitted or top-dose-only effect, or another doubt; inactive = no such curve, though single readings can be large; an effect the other way counts as inactive or inconclusive.

SMILES	TDP1 cell CPT	TDP1 cell noCPT	HT1080 IDH1KD tx	HT1080-NT tox	IL1B secr inh
COc1ccc(/C=C/C(=O)Nc2ccc3nc(N4CCCCC4)cc(C)c3c2)cc1OC	2.9µM	2.6µM	/	/	/
CC(C)c1ccc(/C=C/C2=NNC(=O)CC2)cc1	18.4µM	11.6µM	.	?	.
COc1c(C=O)c2c(c(OC)c1OC)-c1ccc(OC)c(=O)cc1C(NC(C)=O)CC2 (configuration not stated)	0.0082µM	0.0146µM	?	0.0052µM	.
CC(C)(C)NC(=O)C1Cc2ccccc2CN1C(=O)Nc1ccccc1Cl (configuration not stated)	.	.	.	.	.
Cc1oc(-c2cccc(Br)c2)nc1CN1CCC(C(=O)NCc2ccccc2)CC1	18µM	?	/	/	/
O=C(O)Cc1sc(Nc2cccc3ccccc23)nc1-c1ccccc1	.	.	.	.	.
COc1ccccc1C(=O)NCCN1CCN(C(=O)c2ccccc2OC)CC1	.	.	.	.	.
COc1ccc2ncccc2c1Cc1c(OC)ccc2ncccc12	15µM	13µM	.	.	-75
CCN(CC)C(=O)C1CCN(S(=O)(=O)c2ccc3oc4ccccc4c3c2)CC1	20.6µM	16.4µM	.	.	?
CC(C)c1ccc2c(c1)C(N1CCN(C)CC1)Cc1cccnc1S2 (configuration not stated)	?	.	?	?	?
CCCCCCCCN(CCCCCCCC)c1ccc(/C=C/c2ccnc3ccccc23)cc1	.	.	/	/	/
CCOC(=O)CNC(=O)N1[C@H](c2cccs2)[C@@H](C)C(=O)[C@@H](C)[C@@H]1c1cccs1	?	.	/	/	/
CC(=O)N1CCc2cc(CNS(=O)(=O)c3ccc(F)cc3)ccc21	.	.	/	/	/
O=C1NC(=O)C2(CCCCC2C2CCCCC2)N1 (configuration not stated)	.	.	.	.	.
CC(=O)n1cc(N(C(=O)CCl)c2ccc([N+](=O)[O-])cc2)c2ccccc21	2.3µM	2.6µM	?	23µM	-101
CCOc1cc(N2CCOCC2)c(OCC)cc1NC(=O)C(NC(=O)c1c(F)cccc1F)C(C)C (configuration not stated)	?	9.2µM	.	.	.
CCOC(=O)CC1c2cc(OCC)c(OCC)cc2CCN1C(=O)Nc1cccc(Cl)c1 (configuration not stated)	?	16µM	/	/	/
Nc1ccc2c3c(ccc([N+](=O)[O-])c13)CC2	?	7.31µM	.	.	?
CC(C)c1ccc(S(=O)(=O)/N=C2\C=C(NS(=O)(=O)c3ccccc3)C(=O)c3ccccc32)cc1	?	?	?	.	.
O=C(NCCCCCCCN1CCCCCCC1)C(C1CCCCC1)C1CCCCC1	13µM	14.6µM	?	.	-81.6
Cc1ccc2nc(-c3ccccc3)nn2c1	.	?	.	.	.
Cc1ccc(NC(=O)COC(=O)c2ccccc2-c2nc3ccccc3s2)c(C)c1	?	?	.	.	.
C=CCN1C(=O)S/C(=C/c2ccc(Sc3nc4ccccc4[nH]3)o2)C1=O	23µM	21µM	?	.	.
Cc1ccc(S(=O)(=O)N2C[C@H]3C(=O)C[C@@H](c4cccs4)N(S(=O)(=O)c4ccc(C)cc4)[C@H]3C[C@H]2c2ccccc2)cc1	.	?	.	.	-57.7
CCOC(=O)C1CCN(C(=O)Cn2nc(CC)n3c(cc4occc43)c2=O)CC1	?	.	/	/	/
SMILES	TDP1 cell CPT	TDP1 cell noCPT	HT1080 IDH1KD tx	HT1080-NT tox	IL1B secr inh
O=C(OCC(=O)N1CCOCC1)c1cc(-c2ccccc2)nc2ccccc12	.	.	.	.	.
N#Cc1cc[n+](CC(=O)c2ccc(NC(=O)c3ccccc3)cc2)cc1	.	.	.	.	.
COc1ccc(NC(=O)CCCS(=O)(=O)c2nc(-c3ccccc3OC)cc(C(F)(F)F)n2)c(OC)c1	.	.	/	/	/
O=C(NCCc1ccccc1)C(=O)Nc1ccc([N+](=O)[O-])cc1	.	.	.	.	.
O=C(NNc1ncnc2c1cnn2-c1ccc(F)cc1)c1cccs1	.	?	.	.	.
Cc1cc(C)cc(NC(=O)[C@H](NC(=O)[C@@H]2Cc3ccccc3CN2)c2ccccc2)c1	?	26µM	?	?	.
CC(C)CCN(C(=O)c1csnn1)C(C(=O)NC1CCCCC1)c1ccc(F)cc1 (configuration not stated)	.	?	.	.	-56.7
Cc1ccc(-n2ncc3c(NCCCOC(C)C)ncnc32)c(C)c1	?	?	.	.	.
CCOc1ccc(N=C2NC(=O)CS2)cc1	.	.	.	.	.
CCOc1ccc(C2C(=O)N(C3CCCCCC3)CC(=O)N2CCC2=CCCCC2)cc1OC (configuration not stated)	23µM	16µM	/	/	/
O=C(NCc1ccncc1)C1Cc2c(-c3ccc(Cl)cc3)ccnc2O1 (configuration not stated)	?	?	.	.	.
Cn1c(=O)c2c(SCC(=O)NCc3ccco3)nc(-c3ccccc3)nc2n(C)c1=O	.	.	/	/	/
COc1ccccc1-c1cn[nH]c1-c1ccc(OCc2ccccc2F)cc1O	18.4µM	14.6µM	?	?	-101.0
COc1cc(NC(=O)Cn2c(=O)ccc3cc(S(=O)(=O)N4CCCC4)ccc32)cc(OC)c1	?	15µM	/	/	/
